This is an account of results in PubChem BioAssay (NCI).

Compounds without any hit were thinned out: in the full panel of roughly 83,000, 20% have a hit.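 96-well plates, one dose, 48 hours. Percent growth reported; active if below 10.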 Activity calls are given as the source filed them.

For this assay, the system named is COLO 205 colon. The experiment in a line: NCI-60 one-dose screen, 48 h (100 = growth as untreated, 0 = no growth, -100 = all killed). Conditions: 10 µM unless noted. As to the method: Cells are grown in 96 well plates and exposed to the test compound for 48 hours. Compounds are tested at a single concentration, which is 10^-5 M for most compounds. The reported endpoint is percent growth (GI% or GIPRCNT), where numbers from 0 - 100% represent growth inhibition, and numbers from -100% - 0 represent cell death. For example, a value of 40 represents 60% growth inhibition. A value of 0 means no net growth occurred over the course of the experiment. A value of -40 indicates 40% of cells at the beginning of the experiment died by the end of the experiment. A value of -100 means all cells are dead at the end of the experiment.
NCI-60 Human Tumor Cell Lines Screen was performed using the standard one-dose NCI protocol, which is described in more detail at https://dtp.cancer.gov/discovery_development/nci-60/default.htm.
Compounds with GIPRCNT values below 10 were considered active. Activity score was based on GIPRCNT using the following formula: […]
Score is 0 for GIPRCNT values of 100 or above, 50 for GIPRCNT values of 0, and 100 for GIPRCNT values of -100.
With `Clc1ccc2c(c1)N(c1ncnc3ccc(-c4cnc5[nH]ncc5c4)cc13)CC2`, the growth was 31.1% (inactive). For `N#C/C(=C\c1ccc2ccccc2c1)c1cc2ccccc2[nH]1` the value was 24.9% (inactive); for `N#Cc1cnc(NCCc2ccncc2)nc1-n1cnc2ccccc21`, 72.1% (inactive); for `C=C(C)[C@@H]1CC[C@]2(C(=O)OC)CC[C@]3(C)[C@H](CC[C@@H]4[C@@]5(C)C/C(=C/NC(N)=S)C(=O)C(C)(C)[C@@H]5CC[C@]43C)[C@@H]12`, 110% (inactive). In the case of `COC(=O)c1ccc2c(c1)C(=O)c1c-2n(CCCN)c(=O)c2cc([N+](=O)[O-])ccc12`, the growth is -100% (active). For `CC12CCC3c4ccccc4CCC3(CO1)C2` (stereo not given) the value was 101% (inactive). For the molecule `O=C(Nc1cccc([N+](=O)[O-])c1)c1cc2ccccc2cc1O`, the growth was -66.1% (active). On to `COC(=O)c1c2c(c(C)[n+]([O-])c1C)C(=O)C=C(NCc1ccc(Br)cc1)C2=O`, for which the growth was -69.8% (active). `CC(=O)Cc1nsc(NC(=O)c2cc(-c3cc(Cl)cc(Cl)c3)oc2C)n1`: the growth was 107% (inactive).

`Cc1nc2c(=O)[nH]c(SCC(=O)Nc3cccc(F)c3)nc2[nH]c1=O`: the growth is 111% (inactive). Take `O=C1COCCN1c1ccc(Nc2nc(Cl)nc(OCc3cn(Cc4ccccc4)nn3)n2)cc1`: the growth is 105% (inactive).

Turning to `COc1cc2c(c(OC)c1OC)-c1ccc(OC)c(=O)cc1[C@@H](NC(=O)CCl)CC2`, the growth is -71.9% (active). Take `CC[C@@H](C(=O)[C@@H](C)[C@@H](O)[C@H](C)[C@@H]1O[C@@H]([C@@H](CC)C(=O)NCCc2ccc(F)cc2)CC[C@@H]1C)C1O[C@]2(C=CC(=O)[C@]3(CC[C@@](C)([C@H]4CC[C@](O)(CC)[C@H](C)O4)O3)O2)[C@H](C)C[C@@H]1C` (stereo not given in full): the growth is 29.5% (inactive). On to `CC1(C)CC[C@]2(c3nnc(-c4ccncc4)o3)CC[C@H]3C(=CC[C@H]4[C@@]3(C)CC[C@H]3C(C)(C)C(=O)CC[C@]43C)[C@@H]2C1`, for which the growth was 67.9% (inactive). The result for `COc1cccc([C@H]2c3[nH]c4ccccc4c3C[C@H]3C(=O)N(CCCCCCC(=O)NO)CC(=O)N23)c1` reads 60.2% (inactive); that for `Cc1ccc(-c2cc(-c3ccc(Cl)cc3)nc(NC(=O)c3cccnc3)n2)cc1`, 109% (inactive). The result for `O=c1oc2ccc([N+](=O)[O-])cc2cc1Br` reads 105% (inactive); that for `O=C(CCCCC1CCSS1)Nc1ncnc2n[nH]c(-c3ccc(Oc4ccccc4)cc3)c12` (stereo not given), 88.9% (inactive); that for `CCc1ccc(C(=O)/C=C/C23c4ccccc4C(c4ccccc42)C2C(=O)NC(=O)C23)cc1` (stereo not given), -25.9% (active). In the case of `O=S(=O)(NCCNc1cc(-c2c(-c3cccc(O)c3)nc3sccn23)ccn1)c1ccc(C(F)(F)F)cc1`, the growth was 42.6% (inactive). For `C/C(Nc1ccc(Cl)c(Cl)c1)=C1\CCOC1=O` the value was 134% (inactive); for `N#CC1=C(c2ccc(Cl)cc2)Nc2c(c(-c3ccc(Cl)cc3)nn2-c2ccccc2)C12C(=O)Nc1ccc(Cl)cc12` (stereo not given), 51% (inactive); for `O=C1c2cccc(NCCN=Cc3cc(O)ccc3O)c2C(=O)c2c(NCCN=Cc3cc(O)ccc3O)cccc21`, -41.4% (active).

Regarding `COc1cc(CNS(=O)(=O)c2ccc(C)cc2)ccc1OCc1cn(-c2ccc(F)cc2)nn1`, the growth is 88% (inactive). For `O=C(O)/C(=C\c1ccc(Cl)cc1)c1ccc(Cl)cc1` the value was 117% (inactive). The result for `O=CC1(C2(C=O)c3ccccc3-c3ccccc32)c2ccccc2-c2ccccc21` reads -56% (active). The result for `CC1=C(C(=O)OC(C)C)C(c2ccc3c(c2)OCO3)NC(=S)N1` (stereo not given) reads 123% (inactive); that for `COc1cc(CNC(=O)/C=C/C=C/c2ccc3c(c2)OCO3)ccc1OCc1cn(-c2ccc(C)c(C)c2)nn1`, 80.5% (inactive); that for `Cc1cccc(Cl)c1NC(=O)c1ccc2nc(NC(=O)NCCN(C)C)sc2c1`, 45.1% (inactive).

On to `COC(=O)c1c2c(c[n+]([O-])c1C)C(=O)C(NCc1ccccc1)=CC2=O`, for which the growth is -52.5% (active). The result for `C[C@]12CC[C@@H]3c4ccc(O)c([N+](=O)[O-])c4CC[C@H]3[C@@H]1CCC2=O` reads 159% (inactive).

Take `Fc1ccc(-c2nn(-c3ccccc3)cc2-c2nc3ccccc3o2)cc1`: the growth is 140% (inactive). For `CCOC(=O)C(=Cc1cccc(Cl)c1)C(=O)OCC`, the growth is -2.83% (active).

As for `CN(C)c1ccc(Nc2cc(-c3cccc(OC(F)(F)F)c3)nc3ccc(N4CCCC4)cc23)cc1`, the growth is 70.6% (inactive).

With `CCN(CC)CCSc1nc(-c2ccccc2)c(C#N)c(=O)[nH]1`, the growth was 94.9% (inactive). For `Cc1ccc(Sc2nnc(/N=C3\C(=O)Nc4ccccc43)s2)cc1` the value was 116% (inactive); for `CCOc1ccc(NC(=O)CSc2oc(-c3ccccc3)nc2S(=O)(=O)c2ccc(F)cc2)cc1`, 93.2% (inactive).

In the case of `Nc1c(C(=O)Nc2ccccc2Cl)sc2nc3c(cc12)C(O)CCC3` (stereo not given), the growth was 4.09% (active). For `CCC(=C(c1ccc(OCCN2CCCC2)cc1)c1ccc(OCCN2CCCC2)cc1)c1ccc(Cl)cc1` the value was -64.8% (active). The result for `O=S(=O)(Nc1cc(Br)c(O)c2ccccc12)c1ccc(F)cc1` reads 93.2% (inactive).
